From PubChem BioAssay
Calls of active or inactive are those of the source.

Assays:
[1] = E. coli DRC41 culture turbidity changes, primary screen, E. coli filamentation inducer project, strain DRC41, OD650, 48 h (AID 1152);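 note: E. coli MC1000 strain DRC41 lacking acrAB efflux pump and sulA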; settings: E. coli DRC41 (acrAB sulA), higher = more signal, called active from +8 up or from −8 down
[2] = small-molecule binders of probe aLefty1, primary screen, biochemical, small-molecule microarray, 635/667 nm fluorescence (AID 1153); settings: higher = more signal;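 note: score merges spot fluorescence with signal-to-noise ratio from the scanned slide images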
[3] = PSAC antagonists in infected red cells, primary screen, cell-based, P. falciparum Indochina, OD700, 1 h (AID 1154); settings: P. falciparum Indochina infected RBC osmotic lysis, higher = more signal, called active from +8 up or from −8 down
[4] = PSAC antagonists in infected red cells, primary screen, cell-based, P. falciparum Indochina, OD700, 2 h (AID 1155);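 note: lysis reports solute entry through the parasite surface anion channel PSAC; channel blockers reduce lysis of infected cells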; settings: P. falciparum Indochina infected erythrocytes, osmotic lysis OD700; higher = more signal, called active from +8 up or from −8 down
[5] = osmotic lysis modulators in infected erythrocytes, primary screen, PSAC antagonist project, cell-based, P. falciparum Indochina, OD700, 3 h (AID 1156); settings: higher = more signal, called active from +8 up or from −8 down
[6] = PSAC antagonists in infected red cells, primary screen, cell-based, P. falciparum Indochina, OD700, 18 h (AID 1157); settings: P. falciparum Indochina infected erythrocytes, osmotic lysis OD700, 18 h; higher = more signal, called active from +8 up or from −8 down
[7] = modulators of S6 phosphorylation in cells, primary screen, cell-based, A549, cytoblot, luminescence, serum-stimulated (AID 1158); settings: A549 phospho-S6 cytoblot, 5 h, higher = more signal;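 note: serum-stimulated A549 lung adenocarcinoma cells; signal is phosphorylated S6 detected by cytoblot immunostaining with HRP secondary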
[8] = target: NADPH oxidase 2 (Homo sapiens) (UniProt P04839); experiment: NOX2-dependent H2O2 signal modulators, primary screen, NOX inhibitor project, cell-based, HEK293-NOX2, PMA-stimulated, Amplex Red fluorescence (AID 1159); settings: 45 min, higher = more signal, called active from +8 up or from −8 down; note: test concentration not given here
NADPH oxidase 2 (Homo sapiens), sequence (P04839 whole entry, looked up): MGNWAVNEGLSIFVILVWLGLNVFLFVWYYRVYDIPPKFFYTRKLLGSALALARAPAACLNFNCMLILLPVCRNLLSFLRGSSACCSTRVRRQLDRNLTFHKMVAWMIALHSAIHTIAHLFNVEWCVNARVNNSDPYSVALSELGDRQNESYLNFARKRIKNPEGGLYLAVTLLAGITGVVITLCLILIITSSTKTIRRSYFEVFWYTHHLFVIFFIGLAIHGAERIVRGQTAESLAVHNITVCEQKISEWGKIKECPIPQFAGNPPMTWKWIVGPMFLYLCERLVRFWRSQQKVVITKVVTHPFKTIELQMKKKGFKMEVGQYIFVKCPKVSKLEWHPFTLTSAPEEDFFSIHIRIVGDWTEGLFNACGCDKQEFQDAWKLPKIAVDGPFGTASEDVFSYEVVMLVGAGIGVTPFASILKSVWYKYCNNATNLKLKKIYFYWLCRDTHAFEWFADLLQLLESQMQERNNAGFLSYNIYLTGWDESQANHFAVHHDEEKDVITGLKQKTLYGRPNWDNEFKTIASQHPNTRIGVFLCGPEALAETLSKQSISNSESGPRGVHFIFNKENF

[9] = target: NADPH oxidase 4 (Homo sapiens) (UniProt Q9NPH5); experiment: NOX4-dependent H2O2 signal modulators, primary screen, NOX inhibitor project, cell-based, HEK293-NOX4, tetracycline-induced, Amplex Red fluorescence (AID 1160); settings: 45 min, higher = more signal, called active from +8 up or from −8 down
NADPH oxidase 4 (Homo sapiens), sequence (Q9NPH5 whole entry, looked up): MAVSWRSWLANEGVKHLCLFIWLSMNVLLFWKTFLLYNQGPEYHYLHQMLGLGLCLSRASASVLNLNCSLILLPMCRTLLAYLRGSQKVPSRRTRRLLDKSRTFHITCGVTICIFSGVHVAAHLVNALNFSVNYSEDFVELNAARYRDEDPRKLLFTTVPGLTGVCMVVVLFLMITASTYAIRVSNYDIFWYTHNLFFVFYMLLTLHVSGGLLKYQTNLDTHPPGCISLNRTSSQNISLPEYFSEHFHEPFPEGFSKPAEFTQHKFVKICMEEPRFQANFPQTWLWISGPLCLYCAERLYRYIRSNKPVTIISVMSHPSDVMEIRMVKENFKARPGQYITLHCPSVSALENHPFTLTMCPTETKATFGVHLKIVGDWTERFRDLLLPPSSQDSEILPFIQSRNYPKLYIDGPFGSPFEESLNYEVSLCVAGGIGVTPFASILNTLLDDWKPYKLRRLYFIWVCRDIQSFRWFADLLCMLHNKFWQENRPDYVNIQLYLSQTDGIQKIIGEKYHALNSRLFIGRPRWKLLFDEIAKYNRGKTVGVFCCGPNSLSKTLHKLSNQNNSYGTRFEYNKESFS

[10] = target: NADPH oxidase 5 (Homo sapiens) (UniProt Q96PH1); experiment: NOX5-dependent H2O2 signal modulators, primary screen, NOX inhibitor project, cell-based, HEK293-NOX5, Amplex Red fluorescence (AID 1161); settings: HEK293-NOX5, ionomycin, 45 min, higher = more signal
NADPH oxidase 5 (Homo sapiens), sequence (Q96PH1 whole entry, looked up): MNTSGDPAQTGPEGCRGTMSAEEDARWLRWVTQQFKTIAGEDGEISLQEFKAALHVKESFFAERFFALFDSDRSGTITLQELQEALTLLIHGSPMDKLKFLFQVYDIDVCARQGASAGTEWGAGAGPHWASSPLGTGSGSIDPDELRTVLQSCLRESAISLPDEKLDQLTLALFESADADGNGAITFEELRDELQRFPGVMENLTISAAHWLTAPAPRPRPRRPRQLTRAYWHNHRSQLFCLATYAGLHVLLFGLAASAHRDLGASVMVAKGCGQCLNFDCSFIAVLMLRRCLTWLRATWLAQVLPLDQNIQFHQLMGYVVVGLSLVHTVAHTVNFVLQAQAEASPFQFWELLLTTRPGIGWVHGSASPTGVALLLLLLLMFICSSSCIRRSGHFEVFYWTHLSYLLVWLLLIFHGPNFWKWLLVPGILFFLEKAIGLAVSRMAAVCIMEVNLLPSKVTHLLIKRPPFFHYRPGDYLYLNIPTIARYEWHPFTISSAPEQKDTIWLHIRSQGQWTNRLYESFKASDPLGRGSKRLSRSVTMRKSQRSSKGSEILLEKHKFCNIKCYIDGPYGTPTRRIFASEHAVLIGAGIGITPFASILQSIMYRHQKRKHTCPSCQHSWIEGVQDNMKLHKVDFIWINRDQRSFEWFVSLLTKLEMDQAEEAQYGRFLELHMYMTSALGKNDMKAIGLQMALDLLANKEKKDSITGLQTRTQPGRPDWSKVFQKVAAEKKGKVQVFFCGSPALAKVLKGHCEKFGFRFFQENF

SMILES	z-score [1]	composite z-score [2]	z-score [3]	z-score [4]	z-score [5]	z-score [6]	z-score [7]	z-score [8]	z-score [9]	z-score [10]
COc1cc(C(O)C2C=CC3C(=O)N(c4ccccc4)C(=O)C3N2Nc2ccccc2F)cc(OC)c1OC (stereo not given)	-1.19 (inactive)	0.149	5.94 (inactive)	1.25 (inactive)	-0.276 (inactive)	0.462 (inactive)	-1.01	-1.67 (inactive)	-4.07 (inactive)	-3.16
O=C(N1CCOCC1)[C@@]1(Cc2ccccc2)COC(c2ccc(OCCCO)cc2)=N1	2.51 (inactive)	-0.132	12 (active)	0.653 (inactive)	0.929 (inactive)	-0.269 (inactive)	1.66	-2.33 (inactive)	0.642 (inactive)	-1.51
C=CCOC(=O)[C@H]1[C@@H]2C(=O)O[C@@H](c3ccccc3)[C@@H](c3ccccc3)N2[C@@H](c2ccc(OCCOC(=O)[C@@H]3C[C@@H]4C(=O)N[C@@H](CCCC[N+](C)(C)C)C(=O)N4[C@@H]3c3ccc(O)cc3)cc2)[C@]12C(=O)Nc1ccc(I)cc12	-1.78 (inactive)	0.521	-1.03 (inactive)	-0.497 (inactive)	5.53 (inactive)	-0.582 (inactive)	-2.1	1.66 (inactive)	-1.21 (inactive)	0.61
NC(=O)N1C(=O)C2C(C1=O)C1C=C(CCCO)C2C(C2CC2)N1Cc1sc2ccccc2c1Cl (stereo not given)	0.4 (inactive)	0.105	13.4 (active)	2.12 (inactive)	0.394 (inactive)	1.07 (inactive)	0.125	2.74 (inactive)	0.923 (inactive)	-0.549
O=C1c2ccccc2[C@@]2(Cc3ccccc3N(Cc3ccccc3)C2=O)[C@H](c2ccc(CO)cc2)N1Cc1ccccc1Cl	-0.29 (inactive)	-0.0479	0.705 (inactive)	0.387 (inactive)	-0.113 (inactive)	0.18 (inactive)	0.272	-0.534 (inactive)	-0.644 (inactive)	-1.11
CN(C)CCCC[C@@H]1NC(=O)[C@@H]2C[C@H](C(=O)NCCCCCCNC(=O)CS)[C@H](c3ccc(O)cc3)N2C1=O	-1.05 (inactive)	0.0013	1.19 (inactive)	0.284 (inactive)	-1.22 (inactive)	0.0814 (inactive)	0.58	0.559 (inactive)	0.781 (inactive)	0.873
COCCOC(=O)N1C(=O)[C@@]2(c3cc(C#CCC(C(=O)OC)C(=O)OC)ccc31)[C@H](C(=O)Nc1nc3ccccc3s1)[C@H]1C(=O)O[C@H](c3ccccc3)[C@H](c3ccccc3)N1[C@@H]2c1ccc(OCCO)cc1	0.836 (inactive)	0.529	5.5 (inactive)	1.77 (inactive)	0.832 (inactive)	1.39 (inactive)	-0.265	1.75 (inactive)	1.03 (inactive)	1.33
COC(=O)[C@H](Cc1ccccc1)N1CC2=CCCC=C[C@@H]2[C@H]1[C@H](O)Cc1ccccc1	-0.53 (inactive)	0.315	1.31 (inactive)	0.492 (inactive)	0.429 (inactive)	0.256 (inactive)	-0.232	-0.286 (inactive)	-0.477 (inactive)	-0.647
C=C(CCCC)C(=O)CC[C@@H](OC(=O)c1ccccc1-c1ccccc1C(=O)O)c1ccccc1OCCO	0.414 (inactive)	-0.0003	6.1 (inactive)	0.148 (inactive)	-0.138 (inactive)	-1.14 (inactive)	0.332	1.78 (inactive)	0.0357 (inactive)	-1.39
C[C@@H]1NC(=O)C([C@@H](C)OCc2ccccc2)NC(=O)[C@@]23C(=O)N[C@@H](Cc4ccccc4)C2[C@H](C)[C@@]2(C)O[C@H]2C3/C=C/C/C=C\CNC1=O (stereo not given in full)	-0.999 (inactive)	-0.147	2.36 (inactive)	-0.169 (inactive)	0.604 (inactive)	0.182 (inactive)	-0.093	0.715 (inactive)	-0.942 (inactive)	0.467
C=CCC(OC(C)=O)[C@@H]1[C@@H](N(Cc2ccc(-c3cccc(C(F)(F)F)c3)o2)C(=O)c2ccc(-c3ccccc3)cc2)c2cc(OCCCO)ccc2N1C(=O)c1ccc2ccccc2c1 (stereo not given in full)	-0.251 (inactive)	0.0718	0.7 (inactive)	-0.125 (inactive)	1.36 (inactive)	0.408 (inactive)	0.921	-1.99 (inactive)	-1.98 (inactive)	-1.09
CCOC(=O)c1cn(C[C@H](Cc2ccccc2)NC(=O)N[C@H](CO)CCc2oc(C(C)=O)c(C(=O)OC)c2C(=O)OC)nn1	-0.427 (inactive)	0.143	1.14 (inactive)	-1.06 (inactive)	0.661 (inactive)	-0.473 (inactive)	0.0878	-3.04 (inactive)	-3.25 (inactive)	-1.9
C=CCOC(=O)[C@H]1[C@@H]2C(=O)O[C@@H](c3ccccc3)[C@@H](c3ccccc3)N2[C@@H](c2ccc(OCCOC(=O)[C@@H]3C[C@@H]4C(=O)N[C@@H](CCCCNC(C)=O)C(=O)N4[C@@H]3c3cccc(OCCO)c3)cc2)[C@]12C(=O)Nc1ccccc12	-0.637 (inactive)	0.082	3.6 (inactive)	1.34 (inactive)	2.28 (inactive)	0.621 (inactive)	-0.52	1.83 (inactive)	1.4 (inactive)	0.618
COC(=O)[C@@]1(Cc2ccc(F)cc2)[C@H]2c3cc(C(=O)N(C)C)n(CCc4ccc(O)c(O)c4)c3C[C@H]2CN1C(=O)c1ccccc1	-0.81 (inactive)	0.162	0.183 (inactive)	0.194 (inactive)	0.248 (inactive)	0.494 (inactive)	0.407	-0.168 (inactive)	-1.31 (inactive)	-0.966
C=CCNC(=O)[C@H]1[C@@H]2C(=O)O[C@@H](c3ccccc3)[C@@H](c3ccccc3)N2[C@@H](c2ccc(OCCO)cc2)[C@]12C(=O)Nc1ccc(C#CC3(O)CCCCCC3)cc12	0.803 (inactive)	0.523	2.48 (inactive)	1.54 (inactive)	-0.441 (inactive)	0.311 (inactive)	0.977	1.94 (inactive)	1.18 (inactive)	0.902
COC(=O)[C@@]1(Cc2ccc(F)cc2)[C@H]2c3cc(C(=O)N4CCCC4)n(Cc4cc(F)cc5c4OCOC5)c3C[C@H]2CN1C(=O)c1ccccc1	-2.25 (inactive)	0.617	3.29 (inactive)	0.273 (inactive)	3.36 (inactive)	0.886 (inactive)	0.0568	-0.332 (inactive)	0.115 (inactive)	0.853
Cc1ccccc1C(O)C1C=CC2C(=O)N(c3ccccc3)C(=O)C2N1Nc1ccccc1 (stereo not given)	-0.29 (inactive)	0.271	20.1 (active)	3.73 (inactive)	0.214 (inactive)	1.59 (inactive)	-0.495	-1.85 (inactive)	-2.96 (inactive)	-2.44
CC1=C([C@H](O)CCc2ccccc2)[C@H](CO)n2c(=O)n(-c3ccccc3)c(=O)n2C1	2.91 (inactive)	-0.06	1.44 (inactive)	-0.657 (inactive)	-0.237 (inactive)	-1.48 (inactive)	1.77	-0.53 (inactive)	-0.429 (inactive)	0.218
COC(=O)[C@@]1(Cc2ccccc2)N=C(c2ccc(OCCCO)cc2)O[C@H]1c1ccccc1CN=[N+]=[N-]	1.11 (inactive)	0.313	23 (active)	7.26 (inactive)	-0.202 (inactive)	2.21 (inactive)	0.239	-6.02 (inactive)	-0.914 (inactive)	-3.31
COc1ccc([Si](C)(C)[C@@H]2[C@@H](CC(=O)N3Cc4ccccc4C[C@H]3CO)O[C@]3(C(=O)N(Cc4cccc(N5CCOC5=O)c4)c4ccccc43)[C@H]2C)cc1	-0.207 (inactive)	0.647	5.29 (inactive)	1.06 (inactive)	0.599 (inactive)	0.548 (inactive)	0.114	-2.65 (inactive)	1.1 (inactive)	-1.02
